This note sets out measurements from PubChem BioAssay (NCATS).

The target of experiment [1] is Peroxisome proliferator-activated receptor gamma (Homo sapiens) (UniProt P37231). As to the kind of experiment: qHTS assay for small molecule agonists of peroxisome proliferator-activated receptor gamma signaling (AID 588536; active means well fitted curve in the direction sought with a large enough effect in the signal ratio, with a control signal flat, not every such curve was filed as active; the % refers to the signal ratio;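 further: 0% = DMSO basal wells and 100% = rosiglitazone at 2 µM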). The following applies: HEK293 PPARg-UAS-bla, beta-lactamase ratio, 16 h, percent of rosiglitazone response, DMSO as zero; series mostly up to 76.7 µM. In outline:
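HEK293 UAS-bla reporter line, 1% charcoal/dextran FBS; titration, 16 h, 37 C; CCF4 loading 2 h RT; fluorescence 460/530 nm. Normalized to rosiglitazone 2 uM = 100%, DMSO = 0%.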
In general terms: In qHTS, concentration-response curves come from the screen itself.

The target in experiment [2] is Vitamin D3 receptor (Homo sapiens) (UniProt P11473). As to the kind of experiment: qHTS assay for small molecule antagonists of vitamin D receptor signaling (AID 588541; calls by dose curve;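 further: receptor activated by calcitriol during compound treatment; on the % scale 0 is the no-effect control and ±100 the full control effect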). The following applies: HEK293T VDR-UAS-bla, beta-lactamase ratio, antagonist mode; series mostly up to 76.7 µM. The method, boiled down:
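Antagonist-mode beta-lactamase reporter assay: HEK293T VDR-UAS-bla cells were exposed to titrated compound alongside 1-alpha,25-dihydroxyvitamin D3 at 3 nM final for 16 h. Values were normalized to the 50 nM agonist control and DMSO basal, with IC50 and efficacy from Hill equation fits.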

The target is the same in experiment [3]. As to the kind of experiment: qHTS assay for small molecule agonists of vitamin D receptor signaling (AID 588543; calls by dose curve;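 further: 0% = DMSO basal and 100% = reference agonist control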). The following applies: HEK293T VDR-UAS-bla, beta-lactamase ratio, 16 h; series mostly up to 76.8 µM. In outline:
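GeneBLAzer VDR-UAS-bla HEK293T cells in 2% charcoal-stripped FBS medium were dosed with compound titrations for 16 h at 37 °C; CCF4 β-lactamase readout (405 nm ex, 460/530 nm em). EC50 and efficacy from Hill fits, normalized to 50 nM calcitriol (100%) and DMSO (0%).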

A short description of experiment [4]: qHTS assay for small molecule agonists of retinoid X receptor alpha signaling (AID 588544; calls by dose curve;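 on activation: 0% = DMSO basal wells and 100% = reference agonist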). Particulars: HEK293T RXRa-UAS-bla, beta-lactamase reporter, 18 h; 530 nm emission.
In experiment [5] the target is Retinoic acid receptor RXR-alpha (Homo sapiens) (UniProt P19793). The experiment is described as above. The following applies: HEK293T RXRa-UAS-bla, beta-lactamase reporter, 18 h; series mostly up to 76.7 µM.
Chain of Retinoic acid receptor RXR-alpha (Homo sapiens) (P19793 whole entry, looked up): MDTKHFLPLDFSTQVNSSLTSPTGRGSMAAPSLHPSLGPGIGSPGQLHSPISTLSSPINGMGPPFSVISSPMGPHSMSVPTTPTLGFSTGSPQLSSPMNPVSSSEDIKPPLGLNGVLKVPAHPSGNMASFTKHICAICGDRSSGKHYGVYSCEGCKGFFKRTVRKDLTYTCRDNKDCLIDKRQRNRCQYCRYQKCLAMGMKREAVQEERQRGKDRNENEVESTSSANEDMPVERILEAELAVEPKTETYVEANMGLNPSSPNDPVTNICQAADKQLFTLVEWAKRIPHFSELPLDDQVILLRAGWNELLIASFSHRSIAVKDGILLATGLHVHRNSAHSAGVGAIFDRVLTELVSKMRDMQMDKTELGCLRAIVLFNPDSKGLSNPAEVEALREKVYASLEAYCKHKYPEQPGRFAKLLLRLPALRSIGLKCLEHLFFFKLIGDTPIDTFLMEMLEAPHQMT
Experiment [6] concerns the target Thyroid hormone receptor beta (Homo sapiens) (UniProt P10828). As to the kind of experiment: qHTS assay for small molecule agonists of thyroid hormone receptor beta signaling (AID 588545; calls by dose curve;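 further: 0% = DMSO only and 100% = 10 nM T3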). The following applies: TR-UAS-bla GripTite HEK 293, beta-lactamase ratio, agonist mode, 18 h; series mostly up to 76.7 µM. The method, boiled down:
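Beta-lactamase reporter activity under TR response element control is measured in HEK 293 cells after 18 hrs compound exposure. Signal is ratiometric CCF4 fluorescence, 460/530 nm.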

Experiment [7] in a line: qHTS assay for small molecule antagonists of retinoid X receptor alpha signaling (AID 588546; active means well fitted inhibition curve with a large enough effect in the signal ratio, with a control signal flat, not every such curve was filed as active; the % refers to the signal ratio;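 further: cells stimulated with 9-cis-retinoic acid as agonist; on the % scale 0 is the no-effect control and ±100 the full control effect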). Particulars: HEK293T RXRa-UAS-bla, beta-lactamase ratio, antagonist mode; measured here: W530 green channel, cytotoxicity proxy. The method, boiled down:
(§1)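 Beta-lactamase reporter inhibition, read as CCF4 fluorescence ratio (ex 405, em 460/530 nm) after 2 h at RT. HEK293T UAS-bla cells, 2500/well, were stimulated with 9-cis-RA at 500 or 100 nM final alongside test compound for 18 h at 37 C.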

Experiment [8] has as its target Retinoic acid receptor RXR-alpha (Homo sapiens) (UniProt P19793). The description is as above. Particulars: HEK293T RXRa-UAS-bla, beta-lactamase ratio, antagonist mode. The method, boiled down: as §1
Experiment [9] is described as follows: qHTS assay for small molecule activators of the nuclear factor-kappa B (NF-kB) signaling pathway (AID 651749; active means well fitted activation curve with a large enough effect in the signal ratio; the % refers to the signal ratio; further: % of control where 0% means no effect). Particulars: NF-kB-bla ME-180 cells, beta-lactamase FRET ratio, 16 h; activation: stronger effect = higher value. The method, boiled down:
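Readout: beta-lactamase reporter driven by an NF-kB response element, detected fluorescently as loss of FRET. Cells were the ME-180 line, treated 16 hr at 37C with pin-transferred compound.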

Experiment [10] is described as follows: qHTS assay for environmental chemicals that activate the Aryl hydrocarbon Receptor (AhR) signaling pathway (AID 651777). Further: % of control where 0% means no effect; nearly all actives have a fitted effect of over 15% in size. Particulars: 1A2-DRE human hepatoma cells, luciferase, 24 h; activation: stronger effect = higher value. In outline: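 Human hepatoma 1A2-DRE cells, stably carrying a dioxin response element and CYP1A2 promoter driving luciferase, were exposed to compounds for 24 hr at 37 C and 5% CO2. Luciferase signal was then read after 30 min One-Glo at room temperature.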

In experiment [11] the target is Peroxisome proliferator-activated receptor alpha (Homo sapiens) (UniProt Q07869). As to the kind of experiment: qHTS assay for small molecule agonists of the peroxisome proliferator-activated receptor alpha (PPARalpha) signaling pathway (AID 651778). Further: % of control where 0% means no effect. Particulars: PathHunter PPARalpha complementation, chemiluminescence, 6 h; max response: stronger effect = higher value. In outline: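 Chemiluminescence from complemented enzyme reported PPARalpha activation in cells after 6 hr of compound treatment at 37 C. The detection reagent was incubated for 60 min at room temperature, and compounds were scored as agonists.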
Chain of Peroxisome proliferator-activated receptor alpha (Homo sapiens) (Q07869 whole entry, looked up): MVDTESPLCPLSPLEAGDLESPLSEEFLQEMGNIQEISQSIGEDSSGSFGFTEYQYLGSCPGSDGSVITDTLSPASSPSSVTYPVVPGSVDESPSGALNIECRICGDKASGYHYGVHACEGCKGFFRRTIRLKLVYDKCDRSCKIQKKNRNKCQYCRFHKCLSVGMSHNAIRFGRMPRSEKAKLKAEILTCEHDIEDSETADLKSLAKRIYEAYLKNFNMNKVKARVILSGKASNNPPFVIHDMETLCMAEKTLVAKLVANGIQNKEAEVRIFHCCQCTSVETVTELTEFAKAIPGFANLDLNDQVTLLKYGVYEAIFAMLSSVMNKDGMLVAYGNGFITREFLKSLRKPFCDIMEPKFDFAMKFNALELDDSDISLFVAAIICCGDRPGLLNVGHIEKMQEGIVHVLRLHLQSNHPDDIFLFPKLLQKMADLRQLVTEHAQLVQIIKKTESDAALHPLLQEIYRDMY

Experiment [12] can be described thus: qHTS assay for small molecule agonists of the antioxidant response element (ARE) signaling pathway measured by Nrf2-dependant transcriptional activity (AID 720636; active means well fitted curve in the direction sought with a large enough effect in the repeat runs; an effect the other way counts as inactive or inconclusive; further: % of control where 0% means no effect). The following applies: ARE-luc HepG2, Nrf2 luciferase reporter, 16 h; series mostly up to 92.4 µM. The method, boiled down: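 ARE-luc HepG2 cells carrying an Nrf2-responsive luciferase reporter were plated in medium with 1% dialyzed FBS, left 6 hr at 37 C to attach, then exposed to compound for 16 hr. Luciferase luminescence was read after ONE-Glo addition.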

Experiment [13] can be described thus: qHTS assay for small molecule agonists of the antioxidant response element (ARE) signaling pathway measured by Nrf2-dependant transcriptional activity - cell viability counter screen (AID 720653; active means well fitted curve in the direction sought with a large enough effect in the repeat runs; an effect the other way counts as inactive or inconclusive; further: on the % scale 0 is the no-effect control and ±100 the full control effect). Particulars: ARE-bla HepG2 viability, CellTiter-Glo ATP luminescence, 16 h; max response: stronger effect = lower value. The method, boiled down: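 Cytotoxicity counter screen: intracellular ATP quantified by CellTiter-Glo luminescence in the same ARE-bla HepG2 plates, after 16 h compound exposure and a 2 h beta-lactamase substrate step.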

Experiment [14] in a line: qHTS assay for cell viability of HEK293 cells (AID 743288). Further: on the % scale 0 is the no-effect control and ±100 the full control effect; nearly all actives have a fitted effect of over 50% in size. Particulars: ATP luminescence (CellTiter-Glo), 18 h; max response: stronger effect = lower value. In outline:
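Parental HEK293 cells were seeded at 2,000 cells/well, rested at least 5 h at 37 C, then exposed to compounds in DMSO for 18 h at 37 C. Viability was read as ATP-dependent luciferase luminescence after 30 min at room temperature.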

Experiment [15] can be described thus: qHTS assay for cell viability of the p53RE-bla HCT-116 cell line (AID 743292). Further: on the % scale 0 is the no-effect control and ±100 the full control effect; nearly all actives have a fitted effect of over 55% in size. The following applies: p53RE-bla HCT-116 viability, ATP luminescence, 16 h; series mostly up to 95 µM. In outline: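 CellSensor p53RE-bla HCT-116 cells, 4,000/well, preincubated 5 h at 37 C, then exposed to compounds in DMSO for 16 h at 37 C. Viability read as CellTiter-Glo luminescence (intracellular ATP) after 30 min at room temperature.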

In experiment [16] the target is Nuclear receptor subfamily 1 group I member 2 (Rattus norvegicus) (UniProt Q9R1A7). As to the kind of experiment: qHTS assay for small molecule activators of the rat pregnane X receptor (rPXR) signaling pathway (AID 651751; call rule not given here; further: 0% is about no effect). The following applies: rPXR reporter cells, luciferase (One-Glo), 24 h.
Chain of Nuclear receptor subfamily 1 group I member 2 (Rattus norvegicus) (Q9R1A7 whole entry, looked up): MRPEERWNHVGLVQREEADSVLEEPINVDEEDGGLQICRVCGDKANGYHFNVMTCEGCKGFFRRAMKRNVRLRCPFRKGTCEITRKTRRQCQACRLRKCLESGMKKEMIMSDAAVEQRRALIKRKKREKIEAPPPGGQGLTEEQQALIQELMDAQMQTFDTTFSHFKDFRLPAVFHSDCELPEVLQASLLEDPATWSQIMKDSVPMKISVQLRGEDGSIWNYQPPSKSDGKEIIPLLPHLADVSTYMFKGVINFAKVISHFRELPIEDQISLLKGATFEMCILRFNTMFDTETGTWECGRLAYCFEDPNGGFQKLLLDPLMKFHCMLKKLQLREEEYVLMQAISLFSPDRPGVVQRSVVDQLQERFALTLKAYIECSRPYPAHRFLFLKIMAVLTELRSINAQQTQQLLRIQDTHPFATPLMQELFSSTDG
The nature of experiment [17]: qHTS assay for small molecule activators of the human pregnane X receptor (PXR) signaling pathway (AID 720659; call rule not given here; further: 0% is about no effect). The following applies: DPX-2 HepG2 CYP3A4-luciferase, 24 h; series mostly up to 92.3 µM.
Experiment [18] can be described thus: qHTS assay for small molecule antagonists of peroxisome proliferator-activated receptor delta signaling (AID 588535; active means well fitted inhibition curve with a large enough effect in the signal ratio, with a control signal flat, not every such curve was filed as active; the % refers to the signal ratio;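 on max response: cells co-treated with a PPAR-delta agonist as stimulator during compound exposure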). The following applies: HEK293T PPARd-UAS-bla, beta-lactamase FRET ratio, 18 h; 460 nm channel. The method, boiled down:
(§2)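 HEK293T PPAR-delta-UAS-bla cells, 4000/well, 2% charcoal/dextran FBS; 5 h 37 C; cpd titration; 18 h 37 C; CCF4 2 h RT; FI 460/530 nm; Hill fit → IC50, efficacy.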

Experiment [19] concerns the target Peroxisome proliferator-activated receptor delta (Homo sapiens) (UniProt Q03181). Described as above. Particulars: HEK293T PPARd-UAS-bla, beta-lactamase FRET ratio, 18 h; series mostly up to 76.7 µM. In outline:
as §2

Inconclusive results are not listed. Activity calls are given as the source filed them. Unless noted, the call rests on the fitted dose curve; in most records, active means well fitted curve in the direction sought with a large enough effect; inconclusive means small, poorly fitted or top-dose-only effect, or another doubt; inactive means no such curve, though single readings can be large; an effect the other way counts as inactive or inconclusive.

Chain of Thyroid hormone receptor beta (Homo sapiens) (P10828 whole entry, looked up): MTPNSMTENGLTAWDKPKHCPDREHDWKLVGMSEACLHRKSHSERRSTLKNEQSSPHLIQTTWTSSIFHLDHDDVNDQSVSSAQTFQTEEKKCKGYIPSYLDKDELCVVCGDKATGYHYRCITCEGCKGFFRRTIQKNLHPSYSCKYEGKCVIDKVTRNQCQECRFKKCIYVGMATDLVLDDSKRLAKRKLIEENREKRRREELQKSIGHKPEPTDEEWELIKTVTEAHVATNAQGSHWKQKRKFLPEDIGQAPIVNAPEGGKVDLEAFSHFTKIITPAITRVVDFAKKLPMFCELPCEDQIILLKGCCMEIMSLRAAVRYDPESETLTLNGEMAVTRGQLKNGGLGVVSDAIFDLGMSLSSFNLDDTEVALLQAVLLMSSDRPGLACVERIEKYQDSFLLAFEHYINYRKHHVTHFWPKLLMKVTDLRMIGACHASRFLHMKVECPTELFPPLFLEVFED
Chain of Peroxisome proliferator-activated receptor gamma (Homo sapiens) (P37231 whole entry, looked up): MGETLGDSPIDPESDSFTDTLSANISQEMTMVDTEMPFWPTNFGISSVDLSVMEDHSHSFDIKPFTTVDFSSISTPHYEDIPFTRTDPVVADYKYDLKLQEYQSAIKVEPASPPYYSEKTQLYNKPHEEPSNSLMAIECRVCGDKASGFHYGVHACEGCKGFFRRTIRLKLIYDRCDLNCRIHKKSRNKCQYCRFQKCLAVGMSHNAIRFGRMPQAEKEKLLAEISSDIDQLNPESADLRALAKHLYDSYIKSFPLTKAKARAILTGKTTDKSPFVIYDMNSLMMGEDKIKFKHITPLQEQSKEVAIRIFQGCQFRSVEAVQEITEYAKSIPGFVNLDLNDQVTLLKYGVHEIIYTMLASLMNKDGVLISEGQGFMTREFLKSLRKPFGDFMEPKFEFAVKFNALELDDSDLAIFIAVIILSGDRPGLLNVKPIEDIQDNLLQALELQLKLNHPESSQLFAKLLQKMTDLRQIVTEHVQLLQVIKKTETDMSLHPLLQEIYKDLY
Chain of Vitamin D3 receptor (Homo sapiens) (P11473 whole entry, looked up): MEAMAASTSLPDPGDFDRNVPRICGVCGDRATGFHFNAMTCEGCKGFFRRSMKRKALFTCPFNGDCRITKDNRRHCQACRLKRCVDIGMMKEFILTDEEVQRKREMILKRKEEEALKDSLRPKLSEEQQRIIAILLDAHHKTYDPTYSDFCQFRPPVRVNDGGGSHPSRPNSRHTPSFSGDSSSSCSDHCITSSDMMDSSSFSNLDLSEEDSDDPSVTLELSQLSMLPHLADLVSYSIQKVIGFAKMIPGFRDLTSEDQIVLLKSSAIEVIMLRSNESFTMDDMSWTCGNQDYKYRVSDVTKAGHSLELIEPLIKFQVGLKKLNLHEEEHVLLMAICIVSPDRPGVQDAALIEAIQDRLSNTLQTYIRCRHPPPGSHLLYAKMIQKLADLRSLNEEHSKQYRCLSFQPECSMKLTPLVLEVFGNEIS
Chain of Peroxisome proliferator-activated receptor delta (Homo sapiens) (Q03181 whole entry, looked up): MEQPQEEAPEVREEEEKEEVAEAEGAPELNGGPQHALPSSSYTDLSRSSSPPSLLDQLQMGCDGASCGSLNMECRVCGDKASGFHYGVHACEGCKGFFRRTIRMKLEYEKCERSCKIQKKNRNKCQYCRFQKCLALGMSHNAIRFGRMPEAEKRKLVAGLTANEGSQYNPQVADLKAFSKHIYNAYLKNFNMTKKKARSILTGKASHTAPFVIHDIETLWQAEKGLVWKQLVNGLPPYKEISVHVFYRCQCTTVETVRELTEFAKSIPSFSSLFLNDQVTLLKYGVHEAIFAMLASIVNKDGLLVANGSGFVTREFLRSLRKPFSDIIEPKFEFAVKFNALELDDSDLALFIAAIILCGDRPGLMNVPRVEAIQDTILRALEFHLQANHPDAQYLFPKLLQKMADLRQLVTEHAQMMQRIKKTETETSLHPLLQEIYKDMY

Regarding `Cc1c(Cl)cccc1Cl`, the outcome in experiment [1], in experiment [3] and in [17] was inactive. The Potency result in experiment [2], in [5], in experiment [6], in experiment [12] and in experiment [15] was “inactive” each time. Moreover, the max response is -9.08% in experiment [4]; -1.12% in experiment [7]; -5.5% (inactive) in [8]; -1.42% (inactive) in experiment [11]; -14.1% (inactive) in experiment [13]; -7.06% (inactive) in [14]. Further, the max response in experiment [16] was -2.7% (inactive). Also, the activation was -1.64% (inactive) in experiment [9] and -0.186% (inactive) in experiment [10].
As for `CCCCOCCOCCO`, the result in experiment [1], in [3] and in experiment [17] was inactive. Further, the Potency entry in experiment [2], in [5] and in experiment [6] was “inactive” each time. Besides, the max response in experiment [4] is -10.9%; in experiment [7], 1.46%; in [8], -25.6% (inactive); in [11], -0.568% (inactive); in [13], 3.56% (inactive); in experiment [14], -12.6% (inactive). Moreover, the max response in experiment [16] was -2.42% (inactive). Moreover, the activation in experiment [9] was -0.601% (inactive); in [10] it was 0.311% (inactive).
As to `CC1(C)CC(OC(=O)CCCCCCCCC(=O)OC2CC(C)(C)NC(C)(C)C2)CC(C)(C)N1`, the max response in [18] was 5.94%; in experiment [4], -2.95%; in experiment [7], 5.99%; in experiment [8], -19.6% (inactive); in experiment [11], -4.12% (inactive); in experiment [13] it was -3.17% (inactive). Moreover, the values for the max response in experiment [14] and in experiment [16] were -10.1% (inactive) and -0.828% (inactive), respectively. Further, the Potency entry in [19], in experiment [2], in experiment [5], in experiment [6] and in experiment [15] was “inactive” throughout. Moreover, the result in experiment [1] and in [17] was inactive. In experiment [9], the activation was 2.54% (inactive).
For the compound `CCCCCCCCCCCCCCCCCC#N`, the max response in experiment [18] was 1.68%; in experiment [4], -14.7%; in experiment [7] it was -8.8%; in [8] it was -4.3% (inactive); in experiment [11], 3.6% (inactive); in experiment [13] it was 11.9% (inactive). The max response was -12.8% (inactive) in [14] and 2.15% (inactive) in [16]. The Potency entry in experiment [19], in experiment [5], in experiment [6], in [12] and in [15] was “inactive” throughout. The outcome in [1] and in [17] was inactive. In addition, the activation is -1.03% (inactive) in experiment [9] and 2.76% (inactive) in experiment [10].
Consider `C=C(C)C(=O)OCC[N+](C)(C)C`, for which the max response was 8.9% in experiment [18]; 7.2% in experiment [4]; -2.12% (inactive) in [11]; -15.2% (inactive) in experiment [14]; 0.4% (inactive) in experiment [16]. The Potency result in experiment [19], in experiment [2], in experiment [5], in [6], in experiment [12] and in [15] was “inactive” throughout. The outcome in experiment [1], in experiment [3] and in experiment [17] was inactive. The activation in experiment [10] was -2.41% (inactive).
